Shown are actives, neighbours in structure and some others; about 2.2% of the full set was active somewhere.
KLF5 inhibitor: inhibitors of KLF5 expression | AID 1700 | inhibition, % at 5 µM | hit rate 0.23% among 290,000 | DLD-1 KLF5 promoter-luciferase reporter, luminescence;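 active = inhibition above a per-plate limit of that plate's mean compound inhibition plus 3 SD, cut at about 60% in these data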;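 also: 0% = DMSO wells and 100% = LY294002 at 200 µM; higher means less KLF5 promoter-driven luciferase light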
BaF3 tox: counter-screen for JAK2V617F inhibitors: parental Ba/F3 viability inhibitors; CellTiter-Glo ATP luminescence; inhibition, % at 5.6 µM; AID 1486; hit rate 1.1% among 220,000;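 active = inhibition above a per-campaign cutoff, the mean inhibition of all tested compounds plus 3 SD, cut at about 27% in these data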;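 also: 0% = DMSO wells and 100% = JAK Inhibitor I control wells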
aSyn 5UTR inh: MLPCN primary screen, SNCA 5' untranslated region. alpha-synuclein 5'UTR reporter, inhibitor activity. hit rate 0.82% among 300,000. inhibition, % (tested at 7.5 µM). AID 1813; in the data active = inhibition above about 60%; inconclusive = no clear call, values can overlap the other calls;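 also: H4 neuroglioblastoma cells stably carrying SNCA 5'UTR luciferase fusion; 0% = DMSO wells and 100% = positive control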
Ba/F3 V617F tox: reduce viability of Ba/F3 cells dependent on JAK2V617F; Ba/F3 EpoR-JAK2V617F viability, ATP luminescence; inhibition, % at 5.6 µM; hit rate 1.1% among 220,000;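 active = inhibition above the campaign mean plus 3 SD over all tested compounds, cut at about 24% in these data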;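 also: cytokine-independent growth of Ba/F3 cells driven by EpoR plus mutant JAK2; 0% = DMSO-treated cells and 100% = JAK inhibitor I control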
APP 5UTR inh: APP translation inhibition. inhibition, % at 2 µM. AID 1285. SH-SY5Y APP 5'UTR-luciferase reporter, luminescence. hit rate 0.82% among 190,000;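 active = inhibition above a set limit, derived from the sample mean plus 3 SD, cut at about 45% in these data; inconclusive = one replicate passes the limit while the other fails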
IEC-6 cytotox: kills IEC-6 intestinal cells in KLF5 counter-screen; IEC-6 cytotoxicity, luminescence viability; inhibition, % at 5 µM; hit rate 0.78% among 290,000; AID 1825; in the data active = inhibition above about 22%;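 also: 0% = plate median of test compound wells and 100% = cytotoxic reference compound wells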
Active calls of the source: *; u = inconclusive; x = no result given.

SMILES	KLF5 inhibitor	BaF3 tox	aSyn 5UTR inh	Ba/F3 V617F tox	APP 5UTR inh	IEC-6 cytotox
Cc1cc(C)cc(-n2c(C)cc(/C=N/NC(=O)CN(c3c(C)cccc3C)S(C)(=O)=O)c2C)c1	-14.6	2.4	6.2	-1.4	90.2*	-3.5
CCOC(=O)c1c(CNc2ccncc2)n(C)c2cc(Br)c(O)cc12	-16.2	40.7*	-61.8	38.4*	23.7	-3.5
O=C(Nc1ccccc1Cl)c1ccc2nc(N3CCOCC3)sc2c1	-92.6	x	-98.8	x	x	1.1
CCCCCCCc1ccc(-c2ccc(O)cc2)nc1	-54.6	4.0	-27.6	-0.8	-26.6	-5.8
CS(=O)(=O)N(CC(=O)NC1CCCCC1)Cc1ccc(F)cc1	-8.2	-0.8	0.1	1.9	-0.8	-1.6
Cc1nn(CC(N)=O)c(=O)c2ccccc12	-9.4	44.5*	1.3	19.6	-6.6	-7.5
Cn1c(=O)oc2cc(S(=O)(=O)N3CCc4ccccc43)ccc21	20.8	3.0	16.0	2.7	x	1.7
CN(C(=O)COC(=O)CNC(=O)c1ccc2ccccc2c1)c1c(N)n(Cc2ccccc2)c(=O)[nH]c1=O	-13.1	x	-1.7	x	x	-9.3
COc1ccc(CCNC(=O)c2cccc(NS(=O)(=O)c3ccccc3F)c2)cc1OC	-28.5	x	-1.8	x	x	3.1
CCCCCC(C)NC(=S)NC(=O)c1cc(S(=O)(=O)N2CCOCC2)ccc1C (stereo not given)	-2.4	41.8*	66.2*	-3.6	-0.2	3.8
Cn1c(=O)c(C(=O)NCc2ccc(Cl)cc2)c(O)c2ccccc21	-34.2	x	4.7	x	x	-4.0
COc1cc(-c2noc(C)c2/C=C/c2ccc(C(=O)O)cc2)cc(OC)c1OC	-5.4	x	7.2	x	x	-5.0
COc1cc(/C=C/c2nc3ccccc3s2)cc(OC)c1O	-37.0	-3.7	-69.1	-2.5	-129.1	1.5
CC[n+]1c(/C=C/N(C)c2ccccc2)oc2ccc(Cl)cc21	5.6	59.0*	18.0	54.1*	-10.1	0.0
O=C(Nc1ccc(Br)cc1)c1cccc(-n2cnnn2)c1	-28.1	x	-18.1	x	x	-1.3
O=c1[nH]c(=O)n(-c2cc(Br)c(O)c(Br)c2)cc1Br	-18.5	x	-5.4	x	x	-2.3
CCN1/C(=C/c2cc[n+](C)cc2)C=Cc2cc(C)ccc21	-5.7	73.3*	x	99.4*	-0.6	-2.6
CN(Cc1ccc(F)cc1)C(=O)c1cc(COc2ccc(-n3cncn3)cc2)on1	16.0	x	-1.6	x	x	1.5
NC(=O)N=Nc1c(O)[nH]c2ccc([N+](=O)[O-])cc12	-18.1	0.3	2.3	-4.1	x	2.3
COc1ccc(C(=O)C[n+]2ccc(N(C)C)cc2)cc1	-20.3	59.2*	-15.5	66.7*	x	-7.5
CCc1ccc2c(c1)C1(NN=C(c3cccc4ccccc34)S1)C(=O)N2 (stereo not given)	-16.0	3.9	76.3*	-3.0	11.1	0.8
O=C(N/N=C(\c1ccccc1)c1cccnc1)c1ccc(O)cc1	-47.8	x	-1.6	x	x	-3.7
C/C(N)=C(/C#N)C(=O)COC(=O)CCSc1ccccc1Cl	-13.2	2.3	-5.6	-2.5	81.1*	0.9
Cc1ccc(O)c(N=NC2=C(O)CC(C)(C)CC2=O)c1	-57.9	3.8	64.8*	10.1	35.5	-3.7
O=C(c1ccc(Br)s1)N1CCN(c2ccccn2)CC1	-24.7	x	-17.0	x	x	-6.7
SMILES	KLF5 inhibitor	BaF3 tox	aSyn 5UTR inh	Ba/F3 V617F tox	APP 5UTR inh	IEC-6 cytotox
O=C(CSc1cccc[n+]1[O-])N1CCCCCC1	-31.3	6.2	20.4	0.0	0.7	-0.9
Cc1ccc2nc(NC(=O)CSCC(=O)OCC(=O)c3ccc(Br)cc3)sc2c1	-0.2	6.0	82.9*	-1.2	5.7	1.7
O=C(Nc1cccc(C(F)(F)F)c1)Oc1ccc(Cl)c2cccnc12	-6.8	1.7	75.1*	-4.8	x	-3.0
O=C(N/N=C/c1cc(Br)c(Br)s1)c1ccncc1	-22.4	10.6	84.3*	1.1	-7.3	0.5
O=C(c1cc(COc2ccc3ncccc3c2)on1)N1CCCC1	2.5	x	-41.3	x	x	7.7
CC(C)CN(C(=O)COC(=O)CCc1nc2ccccc2s1)c1c(N)n(Cc2ccccc2)c(=O)[nH]c1=O	x	x	22.0	x	x	x
CCOc1ccccc1NC(=O)CSc1nnc(-c2cccnc2)o1	x	x	-18.7	x	x	x
Cc1ccc(/C=C/c2nc3ccccc3s2)s1	-120.5	2.0	71.4*	-2.3	-98.5	-0.1
C=C1C(=O)O[C@@H]2C[C@@H](C)[C@@H]3C=CC(=O)[C@@]3(C)[C@@H](OC(C)=O)[C@H]12	x	x	95.4*	x	x	x
Cc1nc2ccccc2c(=O)n1/N=C/c1c(O)ccc2oc3c(c12)CCCC3	-32.0	0.9	85.7*	-2.7	5.6	0.0
CCOc1cnn(-c2cc(Oc3ccc(C)cc3)ncn2)c(=O)c1Cl	-21.2	6.0	0.1	-0.9	74.3*	-5.8
COc1ccc(-c2nn(-c3ccccc3)cc2/C=N/n2cnnc2)cc1OC	4.0	2.6	9.6	-2.1	-1.4	-0.2
O=C(NCc1c[nH]c2ccccc12)c1ccccc1	x	x	-8.2	x	x	x
OC1(c2cccs2)CN(c2ccc(Cl)cc2)C2=[N+]1CCCS2 (stereo not given)	-42.6	-1.2	-8.7	-1.7	-9.0	-0.8
O=C(CC1CC2CCC1C2)NCCc1ccc(Cl)cc1 (stereo not given)	-26.9	x	-24.2	x	x	1.1
O=C(CS(=O)c1ccc(C(F)(F)F)cc1[N+](=O)[O-])Oc1ccccc1 (stereo not given)	-18.2	47.8*	16.6	53.1*	-2.9	15.7
CC(C)c1ccc(CNC(=O)C(=O)NCC2CCCO2)cc1 (stereo not given)	-35.0	8.8	-4.1	0.2	-13.5	3.0
Cc1cccn2c(=O)c3cc(C#N)c(=N)n(CCN4CCOCC4)c3nc12	-28.1	3.0	-34.2	-0.5	46.8*	-1.3
O=C1/C(=C\c2ccncc2)CCc2ccccc21	x	x	-4.7	x	x	x
OC(COCc1ccc2c(c1)OCO2)CN1CCN(Cc2ccccc2)CC1 (stereo not given)	-26.1	-0.8	15.6	-2.4	50.8*	-4.4
CCOc1ccc(NS(=O)(=O)c2ccc(C(=O)N3CCN(c4ncccn4)CC3)cc2)cc1	-16.4	31.3*	14.7	20.8	5.8	0.1
CC(C)(C)c1cc(C(=O)N/N=C/c2ccccc2O)n(-c2ccccc2)n1	-12.3	0.5	62.4*	-5.1	66.0*	-0.1
Cc1ccccc1CN1C(=O)c2ccccc2S1(=O)=O	-16.2	x	-17.8	x	x	-0.8
CC1=NN(c2nc(-c3ccc(C)cc3)cs2)C(=O)C1N=Nc1ccc(C(N)=O)cc1 (stereo not given)	-47.6	3.1	86.5*	-4.7	33.3	-0.9
CC(C)[C@H](NC(=O)[C@@H]1Cc2ccccc2CN1)C(=O)Nc1ccc2c(c1)OCO2	-19.8	x	-36.1	x	x	-4.6
SMILES	KLF5 inhibitor	BaF3 tox	aSyn 5UTR inh	Ba/F3 V617F tox	APP 5UTR inh	IEC-6 cytotox
N#C/C(=N\Nc1cccc([N+](=O)[O-])c1)C(=O)c1ccc(Br)cc1	-9.8	1.6	48.9	-0.4	6.9	4.8
CN(C)CCCN(C(=O)CCOc1ccccc1)c1nc2ccc(F)cc2s1	-10.6	8.1	x	26.4*	32.7	1.0
COc1ccc(CN2CC[C@H]3C=CC[C@@H](C(=O)NCCc4ccccc4)[C@H]3C2=O)cc1OC	x	x	-26.5	x	x	x
CCOC(=O)c1sc(NC(=O)Nc2cccc(Cl)c2)cc1C	-137.4	43.0*	-109.5	1.4	-105.0	0.5
O=c1cc(O)nc(SCc2ccccc2)n1-c1ccc(F)cc1	-25.4	31.5*	23.1	3.9	-13.7	-6.5
Cc1ccc(C(=O)NCC(=O)OCCOc2ccccc2Cl)cc1	x	x	-35.7	x	x	x
